Only a selection was taken, and hits are over-represented in it overall.
EZH2 inh: inhibitors of human EZH2/PRC2 methyltransferase; Q15910; PRC2 H3K27 methylation, DELFIA TRF, 1 h; inhibition, % at 12.5 µM; 0.35% of 57,000 active; AID 651548;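 active = mean inhibition of replicates at least 50% and every single replicate also reaching 50%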;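 note: dimethyl H3K27 on biotinylated H3 21-44 peptide detected by antibody; plate controls were median neutral control wells for no effect and median positive control wells for full effect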
Target sequence (Q15910 whole entry, looked up): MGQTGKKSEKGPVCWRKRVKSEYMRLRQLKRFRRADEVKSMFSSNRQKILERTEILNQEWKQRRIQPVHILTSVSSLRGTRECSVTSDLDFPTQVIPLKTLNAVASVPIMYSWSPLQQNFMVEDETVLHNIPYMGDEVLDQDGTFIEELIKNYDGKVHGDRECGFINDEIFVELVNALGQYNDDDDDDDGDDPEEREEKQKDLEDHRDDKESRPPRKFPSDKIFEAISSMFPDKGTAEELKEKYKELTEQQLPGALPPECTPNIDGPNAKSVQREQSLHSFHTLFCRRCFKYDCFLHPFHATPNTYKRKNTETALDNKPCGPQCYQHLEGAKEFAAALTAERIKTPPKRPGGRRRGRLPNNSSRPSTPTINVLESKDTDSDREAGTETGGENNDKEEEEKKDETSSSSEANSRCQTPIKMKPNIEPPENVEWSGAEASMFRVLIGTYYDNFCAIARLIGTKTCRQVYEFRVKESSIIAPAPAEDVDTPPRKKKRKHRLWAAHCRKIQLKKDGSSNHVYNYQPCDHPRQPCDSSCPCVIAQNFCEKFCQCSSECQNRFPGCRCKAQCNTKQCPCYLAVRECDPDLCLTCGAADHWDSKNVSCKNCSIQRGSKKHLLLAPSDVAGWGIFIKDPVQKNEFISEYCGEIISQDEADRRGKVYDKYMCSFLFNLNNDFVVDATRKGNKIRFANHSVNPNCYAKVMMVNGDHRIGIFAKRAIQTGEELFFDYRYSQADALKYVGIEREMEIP
Starred values were filed as active, the others as inactive.

SMILES	EZH2 inh
O=C(C1CCCO1)N1N=C(c2c(-c3ccccc3)c3cc(Cl)ccc3[nH]c2=O)CC1c1ccco1 (stereo not drawn)	-11
COc1cc(O)cc2c1C(=O)OC(C)C2 (stereo not drawn)	12
C[C@H](CO)N1C[C@H](C)[C@H](CN(C)Cc2ccc(-c3ccccc3)cc2)Oc2ccc(NS(=O)(=O)c3cccs3)cc2C1=O	25
C=CCNC(=O)[C@H]1[C@@H]2C(=O)O[C@@H](c3ccccc3)[C@@H](c3ccccc3)N2[C@@H](c2ccccc2OCCO)[C@]12C(=O)Nc1ccc(C#CC3(O)CCCCCC3)cc12	-27
CC(Sc1nc2ccccc2[nH]1)C(=O)Nc1cccc(Cl)c1 (stereo not drawn)	2
CCc1ccccc1NC(=O)CSc1nc2ccccc2c(=O)n1-c1ccccc1Cl	5
O=C(CCCCCC(=O)N/N=C/c1ccc([N+](=O)[O-])s1)NO	9
CCNc1nc(SCC(N)=O)nc(N2CCOCC2)n1	25
O=C(NO)c1cccc(C(=O)N/N=C/c2ccc(F)cc2)c1	1
Cc1cc(C)c(NC(=O)C(C)N(c2ccc(Oc3ccccc3)cc2)S(C)(=O)=O)c(C)c1 (stereo not drawn)	-13
O=C(CCNc1ccc(Cl)c(C(F)(F)F)c1)c1ccccc1	56*
c1ccc(CCc2nn3c(COc4ccccc4)nnc3s2)cc1	26
COc1ccc([N+](=O)[O-])c(NC(=O)c2cnn3c(C(F)F)cc(-c4ccc(C)cc4)nc23)c1	0
O=C(OC1C(c2c(O)cc(O)c(C(=O)c3ccc(O)cc3)c2O)OC(CO)C(O)C1O)c1cc(O)c(O)c(O)c1 (stereo not drawn)	56*
CCOC(=O)c1c(NC(=O)c2cc(-c3cccnc3)nc3c(C)cc(C)cc23)sc(C(C)=O)c1C	-15
COC(=O)COc1cccc(NC(=O)c2ccc(Br)cc2)c1	1
O=C(C(NS(=O)(=O)c1cccc2nsnc12)c1ccccc1)N1CCc2ccccc21 (stereo not drawn)	0
O=C(CCCN1C(=O)c2ccccc2C1=O)Nc1ccc(Cl)c(C(F)(F)F)c1	13
COc1ccc(C#Cc2ccc3c(c2)[C@]2(C(=O)N3)[C@H](c3ccccc3OCCO)N3[C@H](c4ccccc4)[C@H](c4ccccc4)OC(=O)[C@H]3[C@@H]2C(=O)O)cc1	59*
COC(=O)c1ccc(C(=O)OC)c(NC(=O)c2cnn3cccnc23)c1	0
CC(=O)c1c(O)cc(O[C@@H]2O[C@H](CO)[C@@H](O)[C@H](O)[C@H]2O)cc1O	94*
O=S(=O)(Nc1ncccn1)c1ccc(NC(=S)Nc2ccc3c(c2)CCC3)cc1	-4
O=C(O)c1c(Sc2ccccc2)c2cc(Cl)ccc2n1Cc1ccc(Cl)cc1	64*
COc1cc2c(=O)c(-c3ccc(O)cc3)coc2cc1O[C@@H]1O[C@@H](C)[C@H](O)[C@@H](O)[C@H]1O	-20
Cc1cc(C)c(S(=O)(=O)N(C)CC(=O)N2CCC(C(N)=O)CC2)c(C)c1	0
SMILES	EZH2 inh
COC(=O)c1cccc(NC(=O)COc2ccc(OC)cc2)c1C	-5
O=C(CSc1nc2ccccc2c(=O)[nH]1)Nc1ccc(F)c(Cl)c1	31
COc1ccc(OC)c(NC(=O)CN(c2ccccc2Br)S(C)(=O)=O)c1	-8
O=C(CCCCCCC(=O)Nc1ccccc1O)N/N=C/c1ccc2ccccc2c1O	19
Cc1cc(C)nc(SCC(=O)c2ccc(Oc3ccccc3)cc2)n1	57*
C=C1CC(O)C2C(=C)C(=O)OC2C2C(=C)C(OC3OC(CO)C(O)C(OC(=O)/C=C/c4ccc(O)c(O)c4)C3O)CC12 (stereo not drawn)	76*
Cc1ccc(C(=O)COc2cccc(NC(=O)c3ccc(Br)cc3)c2)cc1C	-3
COC(=O)c1ccc(NC(=O)CCC(=O)c2ccc(C)cc2C)cc1	10
C[C@H]1CN([C@@H](C)CO)S(=O)(=O)c2ccc(C3=CCCCC3)cc2O[C@H]1CN(C)Cc1ccccc1	56*
O=C(CCc1ccc(O)cc1)c1c(O)cc(O)cc1O[C@@H]1O[C@H](CO)[C@@H](O)[C@H](O)[C@H]1O	-4
CCCCCCCC/C=C/CCCCCCCC(=O)NCCc1ccc(O)c(O)c1	68*
CN1C(=O)c2ccccc2C(C(=O)NCc2ccco2)C1c1cn(C)c2ccccc12 (stereo not drawn)	-15
O=C1N(O)C2(C=CCCC2)/C(=N/O)C12CCCCC2 (stereo not drawn)	23
N#Cc1c(-c2ccccc2)nc(SCC(=O)N(c2ccccc2)c2ccccc2)[nH]c1=O	52*
COC(=O)C1=COC(O[C@@H]2O[C@H](CO)[C@@H](O)[C@H](O)[C@H]2O)[C@H]2[C@@H]1[C@H](OC(=O)CCc1ccc(O)cc1)C[C@]2(C)O (stereo partly drawn)	2
CS(=O)(=O)N(CC(=O)NC1CCCCC1)c1ccc(F)cc1	-4
C[C@@H]1O[C@@H](O[C@H]2[C@H](Oc3cc(O)c4c(=O)cc(-c5ccc(O)cc5)oc4c3)O[C@H](CO)[C@@H](O)[C@@H]2O)[C@H](O)[C@H](O)[C@H]1O	-5
O=C(NO)c1ccc(C(=O)N/N=C/c2c(O)cc(O)cc2O)cc1	40
O=C(Nc1ccc(S(=O)(=O)Nc2ncccn2)cc1)c1ccc(-c2ccccc2)cc1	28
N#Cc1c(-c2ccccc2)nc(SCC(=O)Nc2cccc(C(F)(F)F)c2)[nH]c1=O	39
Clc1ccc(CSc2nnc(-c3ccco3)n2Cc2ccco2)c(Cl)c1	45
CC(C)(C)c1ccc(OCC(=O)Nc2ccc(C(=O)Nc3ccccc3C(=O)O)cc2)cc1	64*
O=C(/C=C/c1ccc(OCCc2cccs2)cc1)NO	-1
COC(=O)c1cccc(NC(=O)CN(c2ccc(F)c(Cl)c2)S(C)(=O)=O)c1C	1
CCn1c(SCC(=O)Nc2ccc(F)c(Cl)c2)nnc1-c1cccc(C)c1	1
SMILES	EZH2 inh
COc1ccc(COCC23N=C4SCc5ccccc5CN4[C@H](c4ccccc4O2)[C@H]3CO[Si](C)(C)C(C)(C)C)cc1	2
C=C1C(O)CC2C(C(=O)OC)=CO[C@@H](O[C@@H]3O[C@H](CO)[C@@H](O)[C@H](O)[C@H]3O)C12 (stereo partly drawn)	25
Cc1ccc(NC(=O)CSc2nnc(-c3cccc4ccccc34)n2-c2ccccc2)c(C)c1	-4
Cc1cc(C)nc(NS(=O)(=O)c2ccc(NC(=O)c3ccc(-c4ccccc4)cc3)cc2)n1	56*
O=C(NCSCc1cccc(C(F)(F)F)c1)Nc1ccc(F)c(Cl)c1	56*
O=C(CSc1nc2sc3c(c2c(=O)[nH]1)CCCC3)N(c1ccccc1)c1ccccc1	31
CCN(CC(=O)Nc1ccccc1OC)S(=O)(=O)c1ccc(Cl)cc1	-2
O=c1c(O[C@@H]2O[C@H](CO)[C@@H](O)[C@H](O)[C@H]2O)c(-c2ccc(O)cc2)oc2cc(O)cc(O)c12	-5
CC1OC(Oc2cc(O)c3c(=O)c(OC4OC(CO)C(O)C(O)C4OC4OC(C)C(O)C(O)C4O)c(-c4ccc(O)cc4)oc3c2)C(O)C(O)C1O (stereo not drawn)	-12
Cc1ccc(Cn2nc(C)c(NC(=O)c3nc4ncccn4n3)c2C)cc1	-3
COC(=O)c1ccccc1NC(=O)c1cccc(NC(=O)COc2cc(C)c(Cl)c(C)c2)c1C	-3
CCc1ccc(C(Nc2cc(C)ccn2)c2ccc3ccc(C)nc3c2O)cc1 (stereo not drawn)	-1

Compound activity: PubChem, Broad Institute
